Reference: PubChem BioAssay (Tox21)
Inconclusive results are not listed. Active and inactive are the calls of the source. Unless noted, the call rests on the fitted dose curve.

How the values were obtained:
[1] = Nuclear factor erythroid 2-related factor 2/antioxidant responsive element (Nrf2/ARE) small molecule agonists: qHTS cell viability counter screen in human keratinocytes (AID 1919968; active means well fitted curve in the direction sought with a large enough effect in the repeat runs; an effect the other way counts as inactive or inconclusive; further: nearly all actives have a fitted effect of over 55% in size)
Method in brief: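 Viability counter-screen: KeratinoSens reporter cells, DMSO-delivered compounds, 23 h at 37 C, CellTiter-Fluor fluorescence.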

[2] = Nuclear factor erythroid 2-related factor 2/antioxidant responsive element (Nrf2/ARE) small molecule agonists: luciferase reporter gene qHTS assay in human keratinocytes (AID 1919969); further: nearly all actives have a fitted effect of over 35% in size
[3] = molecular target: Gonadotropin-releasing hormone receptor (Homo sapiens) (UniProt P30968); experiment: Human gonadotropin-releasing hormone receptor (GnRHR) small molecule agonists, calcium flux assay in GnRHR-HEK293 cells (AID 1920063); further: nearly all actives have a fitted effect of over 35% in size
Chain of Gonadotropin-releasing hormone receptor (Homo sapiens) (P30968 whole entry, looked up): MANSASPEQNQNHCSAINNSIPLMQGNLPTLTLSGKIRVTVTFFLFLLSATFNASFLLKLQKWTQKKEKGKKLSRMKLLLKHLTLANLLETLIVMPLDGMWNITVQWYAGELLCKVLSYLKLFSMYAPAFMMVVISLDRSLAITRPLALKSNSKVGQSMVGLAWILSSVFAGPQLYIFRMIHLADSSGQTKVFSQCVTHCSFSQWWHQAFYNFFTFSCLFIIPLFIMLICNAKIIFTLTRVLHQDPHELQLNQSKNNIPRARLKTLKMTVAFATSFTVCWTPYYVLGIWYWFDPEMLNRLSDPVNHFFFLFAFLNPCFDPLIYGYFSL
Method in brief: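 Tox21-format agonist screen using human GnRHR-expressing HEK293 cells and a fluorescent calcium dye; kinetic 3-min fluorescence reading after compound addition, 15-point concentration series run in triplicate.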

[4] = molecular target: KiSS-1 receptor (Homo sapiens) (UniProt Q969F8); experiment: Human kisspeptin (KISS1R) small molecule agonists, calcium flux assay in KISS1R-HEK293 cells (AID 1920064; active means well fitted curve in the direction sought with a large enough effect in the repeat runs; an effect the other way counts as inactive or inconclusive)
Chain of KiSS-1 receptor (Homo sapiens) (Q969F8 whole entry, looked up): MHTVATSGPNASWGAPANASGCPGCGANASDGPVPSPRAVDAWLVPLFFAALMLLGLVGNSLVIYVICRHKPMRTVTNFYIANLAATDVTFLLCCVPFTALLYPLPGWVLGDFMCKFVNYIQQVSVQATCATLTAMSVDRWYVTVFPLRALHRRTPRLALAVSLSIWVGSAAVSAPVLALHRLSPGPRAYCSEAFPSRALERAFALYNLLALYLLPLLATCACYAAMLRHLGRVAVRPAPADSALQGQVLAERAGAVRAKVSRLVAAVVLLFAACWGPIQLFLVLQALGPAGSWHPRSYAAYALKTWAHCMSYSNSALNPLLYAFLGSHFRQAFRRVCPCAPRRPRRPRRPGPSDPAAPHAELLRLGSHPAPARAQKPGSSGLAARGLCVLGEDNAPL
Method in brief: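 Intracellular calcium mobilization in KISS1R-HEK293 cells was recorded by fluorescence (Ex/Em 480/540) for 3 min following compound addition to cells pre-loaded 1 h with calcium dye.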

[5] = G protein-coupled receptor (GPCR) small molecule agonists, calcium flux assay: HEK293 wild type cell line counter screen (AID 1920065)
Method in brief: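 In this agonist-mode screen, ATP is the positive control and DMSO the vehicle. Cells grow 18 h before a 1 h dye incubation at 37 C; signal is taken at Ex/Em 480/540 over 3 min.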

[6] = p53 small molecule agonists, cell-based qHTS assay with human liver microsomes (AID 1963577);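 further: p53 response element beta-lactamase reporter cells with liver microsomes plus NADPH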
Method in brief: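 HLM-supplemented p53RE-bla reporter assay: 16 h compound exposure at 37 C, microsomes and NADPH each 0.5 mg/mL final, read by fluorescence intensity.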

[7] = p53 small molecule agonists, cell-based qHTS assay with rat liver microsomes (AID 1963578)
Method in brief: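 Quantitative HTS of the Tox21 10K library: p53RE-bla cells, rat liver microsomes plus NADPH at 0.5 mg/mL final each, 16 h at 37 C, beta-lactamase fluorescence detection.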

[8] = p53 small molecule agonists, cell-based qHTS assay with human liver microsomes: qHTS cell viability counter screen (AID 1963579); further: nearly all actives have a fitted effect of over 45% in size
Method in brief: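 Viability of p53RE-bla cells is measured as CellTiter-Glo luminescence following a 16 h, 37 C incubation with compound, liver microsomes from human donors and NADPH.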

[9] = p53 small molecule agonists, cell-based qHTS assay with rat liver microsomes: qHTS cell viability counter screen (AID 1963580); further: nearly all actives have a fitted effect of over 45% in size
Method in brief: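 Viability is assessed in parallel with the p53 reporter read: HCT-116 p53RE-bla cells receive compounds plus rat microsomes and NADPH (0.5 mg/mL final apiece), incubate 16 h at 37 C, and then CellTiter-Glo luminescence is recorded.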

[10] = p53 small molecule agonists, cell-based qHTS assay: qHTS cell viability counter screen (AID 1963581); further: nearly all actives have a fitted effect of over 45% in size
Method in brief: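 Compounds are pinned onto HCT-116 p53RE-bla cells and left 16 h at 37 C. Following the reporter FRET read, ATP is quantified by CellTiter-Glo luminescence after 30 min at room temperature.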

[11] = p53 small molecule agonists, cell-based qHTS assay (AID 1963582; active means well fitted activation curve with a large enough effect in the signal ratio in the repeat runs, not every such curve was filed as active; the % refers to the signal ratio)
Method in brief: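 Agonist activity was scored from beta-lactamase FRET fluorescence in p53RE-bla cells treated 16 h at 37 C with compounds in DMSO, substrate incubation being 2 h at room temperature.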

[12] = molecular target: 5-hydroxytryptamine receptor 2A (Homo sapiens) (UniProt P28223); experiment: 5-hydroxytryptamine receptor 2A (HTR2A) small molecule antagonists, cell-based qHTS assay (AID 1963586); further: nearly all actives have a fitted effect of over 45% in size
Chain of 5-hydroxytryptamine receptor 2A (Homo sapiens) (P28223 whole entry, looked up): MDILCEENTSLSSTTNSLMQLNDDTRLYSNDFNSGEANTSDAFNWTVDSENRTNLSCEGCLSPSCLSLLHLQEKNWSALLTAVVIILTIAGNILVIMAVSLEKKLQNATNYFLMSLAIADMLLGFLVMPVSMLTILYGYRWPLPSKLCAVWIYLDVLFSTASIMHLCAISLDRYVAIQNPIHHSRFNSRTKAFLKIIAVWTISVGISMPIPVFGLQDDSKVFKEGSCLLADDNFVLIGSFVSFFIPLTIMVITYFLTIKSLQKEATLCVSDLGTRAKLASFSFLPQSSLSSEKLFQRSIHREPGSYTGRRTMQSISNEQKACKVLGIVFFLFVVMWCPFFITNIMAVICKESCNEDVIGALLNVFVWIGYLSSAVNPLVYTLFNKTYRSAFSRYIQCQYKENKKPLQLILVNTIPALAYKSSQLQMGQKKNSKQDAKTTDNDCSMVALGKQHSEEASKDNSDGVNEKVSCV
Method in brief: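 Antagonist-mode intracellular calcium assay: DOI (4 nM) added after 5 min compound pre-incubation at room temperature to dye-loaded HTR2A-CHO cells. Fluorescence followed for 3 min, sampled every second.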

[13] = molecular target: 5-hydroxytryptamine receptor 2A (Homo sapiens) (UniProt P28223); experiment: 5-hydroxytryptamine receptor 2A (HTR2A) small molecule agonists, cell-based qHTS assay (AID 1963587); further: nearly all actives have a fitted effect of over 30% in size
Method in brief: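 CHO cells stably expressing human HTR2A, plated 18 h, loaded with calcium dye 1 h at 37 C. Agonist mode: compounds added and intracellular calcium fluorescence recorded kinetically for 2 min at 1 sec intervals.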

[14] = molecular target: Muscarinic acetylcholine receptor M1 (Homo sapiens) (UniProt P11229); experiment: Cholinergic receptor muscarinic 1 (CHRM1) small molecule agonists, cell-based qHTS assay (AID 1963589); further: nearly all actives have a fitted effect of over 35% in size
Chain of Muscarinic acetylcholine receptor M1 (Homo sapiens) (P11229 whole entry, looked up): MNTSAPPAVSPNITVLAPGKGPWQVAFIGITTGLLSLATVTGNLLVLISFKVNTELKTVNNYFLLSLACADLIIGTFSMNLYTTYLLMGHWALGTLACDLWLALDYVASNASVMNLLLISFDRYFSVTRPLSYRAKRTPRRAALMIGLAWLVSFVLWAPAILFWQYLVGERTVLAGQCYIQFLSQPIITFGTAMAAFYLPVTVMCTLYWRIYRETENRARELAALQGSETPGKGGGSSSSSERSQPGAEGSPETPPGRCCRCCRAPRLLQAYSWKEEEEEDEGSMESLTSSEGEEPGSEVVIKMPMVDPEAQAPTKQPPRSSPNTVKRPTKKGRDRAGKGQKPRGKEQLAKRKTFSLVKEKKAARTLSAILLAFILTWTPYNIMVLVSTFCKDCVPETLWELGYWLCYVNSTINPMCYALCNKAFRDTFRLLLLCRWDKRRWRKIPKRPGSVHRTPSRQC
Method in brief: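 Stable CHRM1-CHO cells (human receptor) were incubated 18 h, dye-loaded for 1 h at 37 C and exposed to test compounds for agonist activity, with calcium-dependent fluorescence followed kinetically.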

[15] = cAMP Responsive Elements (CRE) small molecule agonists, cell-based qHTS assay (AID 1963590)
Method in brief: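 FRET-based beta-lactamase readout (LiveBLAzer B/G, 2 h RT) quantified CRE activation in HEK 293T CRE-bla cells after 3 h treatment with DMSO-dissolved compounds.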

[16] = cAMP Responsive Elements (CRE) small molecule antagonists, cell-based qHTS assay (AID 1963591; active means well fitted inhibition curve with a large enough effect in the signal ratio in the repeat runs, not every such curve was filed as active; the % refers to the signal ratio)
Method in brief: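 qHTS in CRE-bla HEK 293T cells: compound in DMSO, then 0.25 uM NKH477 (final), 3 h at 37 °C/5% CO2; beta-lactamase FRET read-out after 2 h substrate incubation.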

[17] = molecular target: Beta-2 adrenergic receptor (Homo sapiens) (UniProt P07550); experiment: Adrenergic beta2 receptor (ADRB2) small molecule antagonists, cell-based qHTS assay (AID 1963592); further: series mostly up to about 92 µM; nearly all actives have a fitted effect of over 50% in size
Chain of Beta-2 adrenergic receptor (Homo sapiens) (P07550 whole entry, looked up): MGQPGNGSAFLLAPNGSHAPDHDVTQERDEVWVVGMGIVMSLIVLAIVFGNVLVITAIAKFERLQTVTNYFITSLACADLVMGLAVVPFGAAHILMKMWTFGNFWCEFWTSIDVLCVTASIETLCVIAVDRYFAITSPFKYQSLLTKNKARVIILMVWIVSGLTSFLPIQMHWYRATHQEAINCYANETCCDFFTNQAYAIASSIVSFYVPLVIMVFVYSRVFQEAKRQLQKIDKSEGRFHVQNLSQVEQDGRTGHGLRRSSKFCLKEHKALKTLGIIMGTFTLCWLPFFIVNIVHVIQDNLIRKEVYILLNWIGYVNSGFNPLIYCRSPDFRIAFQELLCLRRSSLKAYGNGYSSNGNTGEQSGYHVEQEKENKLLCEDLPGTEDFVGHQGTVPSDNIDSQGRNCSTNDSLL
Method in brief: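 Cells (CHO, stable ADRB2 overexpression) incubated 18-20hr at 37C; compounds added from DMSO; agonist mix (1nM isoproterenol, 100uM IBMX, 25uM Ro-20-1724) added; 0.5hr RT; d2-cAMP and anti-cAMP-cryptate added; 1hr RT; 665/615 nm read.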

[18] = molecular target: D(2) dopamine receptor (Homo sapiens) (UniProt P14416); experiment: Dopamine D2 receptor (DRD2) small molecule agonists, cell-based qHTS assay (AID 1963594); further: nearly all actives have a fitted effect of over 35% in size
Chain of D(2) dopamine receptor (Homo sapiens) (P14416 whole entry, looked up): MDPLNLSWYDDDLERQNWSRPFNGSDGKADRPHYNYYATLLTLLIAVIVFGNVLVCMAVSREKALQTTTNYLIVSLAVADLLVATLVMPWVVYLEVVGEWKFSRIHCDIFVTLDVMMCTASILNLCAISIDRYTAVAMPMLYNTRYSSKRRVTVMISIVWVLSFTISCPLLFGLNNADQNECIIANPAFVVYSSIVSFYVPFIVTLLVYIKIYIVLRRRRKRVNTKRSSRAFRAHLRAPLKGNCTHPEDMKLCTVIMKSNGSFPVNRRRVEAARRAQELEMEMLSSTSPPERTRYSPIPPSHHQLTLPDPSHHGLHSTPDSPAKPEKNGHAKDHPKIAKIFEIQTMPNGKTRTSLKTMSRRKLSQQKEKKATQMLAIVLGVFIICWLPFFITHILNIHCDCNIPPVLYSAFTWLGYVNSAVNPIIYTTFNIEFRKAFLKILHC
Method in brief: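 HEK293 cells stably expressing human DRD2, pre-treated with PDE inhibitor Ro20-1724 (0.1 mM final) and compound 10 min at room temperature, then stimulated with NKH477 (200nM […]) for 30 min. cAMP read by HTRF (665/620 nm).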

[19] = molecular target: D(2) dopamine receptor (Homo sapiens) (UniProt P14416); experiment: Dopamine D2 receptor (DRD2) small molecule antagonists, cell-based qHTS assay (AID 1963595; active means well fitted inhibition curve with a large enough effect in the signal ratio in the repeat runs, with a control signal flat; the % refers to the signal ratio)
Method in brief: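 In this cell-based antagonist screen, compounds act for 10 min at room temperature before a 30 min challenge with 12 nM quinpirole and 200 nM NKH477. cAMP is quantified by HTRF competition in DRD2-HEK293 cells containing 0.1 mM Ro20-1724.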

[20] = molecular target: Muscarinic acetylcholine receptor M1 (Homo sapiens) (UniProt P11229); experiment: Cholinergic receptor muscarinic 1 (CHRM1) small molecule antagonists, cell-based qHTS assay (AID 1963588); further: nearly all actives have a fitted effect of over 40% in size
Method in brief: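 CHRM1-CHO calcium-flux assay, antagonist mode. Cells were seeded 18 h, dye-loaded 1 h at 37 C and given compound for 5 min at RT, then acetylcholine was added at 50nM. FDSS fluorescence was read 3 min; 15 concentrations, three runs.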
On the % scale 0 is the no-effect control and ±100 the full control effect.

CC(CNC1CCCCC1)OC(=O)c1ccccc1 (stereo not drawn)
inactive: Potency [1] | Potency [2] | Potency [3] | outcome [4] | outcome [5] | Potency [6] | Potency [7] | Potency [8] | Potency [9] | Potency [10] | Potency [11] | Potency [12] | Potency [13] | Potency [14] | Potency [15] | Potency [16] | Potency [17] | Potency [18] | Potency [19]

O=C1OC(=O)c2cc([N+](=O)[O-])ccc21
inactive: Potency [1] | Potency [2] | Potency [3] | outcome [4] | outcome [5] | Potency [6] | Potency [7] | Potency [8] | Potency [9] | Potency [10] | Potency [11] | Potency [12] | Potency [13] | Potency [14] | Potency [15] | Potency [16] | Potency [17] | Potency [18] | Potency [19]

O=C(O)c1ccccc1C(=O)Nc1ccc(S(=O)(=O)Nc2nccs2)cc1
inactive: Potency [1] | Potency [2] | Potency [3] | outcome [4] | outcome [5] | Potency [6] | Potency [7] | Potency [8] | Potency [9] | Potency [10] | Potency [11] | Potency [12] | Potency [13] | Potency [14] | Potency [15] | Potency [16] | Potency [17] | Potency [18]

O=C(CO)[C@@H](O)[C@H](O)[C@@H](O)CO
inactive: Potency [1] | Potency [2] | Potency [3] | outcome [4] | outcome [5] | Potency [6] | Potency [7] | Potency [8] | Potency [9] | Potency [10] | Potency [11] | Potency [12] | Potency [13] | Potency [14] | Potency [16] | Potency [17] | Potency [18] | Potency [19]

CCN1CN(CC)CN(CC)C1
inactive: Potency [1] | Potency [2] | Potency [3] | outcome [4] | outcome [5] | Potency [6] | Potency [7] | Potency [8] | Potency [9] | Potency [10] | Potency [11] | Potency [12] | Potency [13] | Potency [14] | Potency [15] | Potency [17] | Potency [18] | Potency [19]

CC(C)CCOC(=O)CC(C)C
inactive: Potency [1] | Potency [2] | Potency [3] | outcome [4] | outcome [5] | Potency [6] | Potency [7] | Potency [8] | Potency [9] | Potency [10] | Potency [11] | Potency [12] | Potency [13] | Potency [15] | Potency [16] | Potency [17] | Potency [18] | Potency [19]

CC(C)=CCC[C@@](C)(O)[C@H]1CC=C(C)CC1
inactive: Potency [1] | Potency [2] | Potency [3] | outcome [4] | outcome [5] | Potency [6] | Potency [7] | Potency [8] | Potency [9] | Potency [10] | Potency [11] | Potency [12] | Potency [20] | Potency [14] | Potency [15] | Potency [16] | Potency [17] | Potency [18] | Potency [19]

C=C[Si](C)(C)Cl
inactive: activity change, negative = cytotoxicity [1] -0.368% [at 8.39 µM] | activity, positive = activation [2] -0.9% [at 8.39 µM] | activity change [3] -0.471% [at 5.22 µM, stronger effect = higher value] | activation [4] -1.18% [at 6.97 µM] | activation [5] 0.126% [at 5.23 µM] | activation [6] -12.4% [at 5.99 µM] | activation [7] 0.959% [at 5.99 µM] | activity change, negative = cytotoxicity [8] -13% [at 5.99 µM] | activity change, negative = cytotoxicity [9] 8.84% [at 5.99 µM] | activity change, negative = cytotoxicity [10] -0.14% [at 5.99 µM] | activation [11] 0.341% [at 5.99 µM] | activity, negative = inhibition [12] -2.68% [at 5.62 µM] | activation [13] -0.8% [at 7.02 µM] | activation [14] 0.156% [at 6.97 µM] | activation [15] 0.4% [at 8.39 µM] | activity change, negative = inhibition [16] -10% [at 8.39 µM] | activity change, negative = inhibition [17] 2.31% [at 8.39 µM] | activity change, negative = inhibition [19] 6.57% [at 8.38 µM]

CCc1nccnc1CC
inactive: activity change, negative = cytotoxicity [1] 5.52% [at 19 µM] | activity, positive = activation [2] 0.453% [at 19 µM] | activity change [3] -0.658% [at 11.8 µM, stronger effect = higher value] | activation [4] 1.62% [at 15.8 µM] | activation [5] -0.595% [at 11.8 µM] | activation [6] 3.14% [at 13.5 µM] | activation [7] 1.15% [at 13.6 µM] | activity change, negative = cytotoxicity [8] -2.07% [at 13.5 µM] | activity change, negative = cytotoxicity [9] -5.78% [at 13.5 µM] | activity change, negative = cytotoxicity [10] 1.59% [at 13.5 µM] | activation [11] 3.48% [at 13.5 µM] | activity, negative = inhibition [12] -8.77% [at 12.7 µM] | activation [13] 3.43% [at 15.9 µM] | activation [15] 0.766% [at 19 µM] | activity change, negative = inhibition [16] -3.19% [at 18.9 µM] | activity change, negative = inhibition [17] -4.86% [at 19 µM] | activation [18] -2.33% [at 19 µM] | activity change, negative = inhibition [19] -10.9% [at 18.9 µM]

COc1c(Br)cc(Br)c(C)c1Br
inactive: Potency [1] | Potency [2] | Potency [3] | outcome [4] | outcome [5] | Potency [6] | Potency [7] | Potency [8] | Potency [9] | Potency [10] | Potency [11] | Potency [12] | Potency [13] | Potency [14] | Potency [15] | Potency [16] | Potency [17] | Potency [18] | Potency [19]

Cc1occc1C(=O)Nc1ccc(C(=O)N2CCC(F)(F)/C(=C\C(=O)N3CCC(N4CCCCC4)CC3)c3ccccc32)cc1
inactive: Potency [1] | Potency [2] | Potency [3] | outcome [4] | outcome [5] | Potency [6] | Potency [7] | Potency [8] | Potency [9] | Potency [10] | Potency [11] | Potency [12] | Potency [13] | Potency [14] | Potency [15] | Potency [16] | Potency [17] | Potency [18] | Potency [19]
